Assay [1] deals with Alpha-galactosidase A (Homo sapiens) (UniProt P06280). Description: Counterscreen for Glucocerebrosidase Inhibitors: qHTS Assay for Human alpha-Galactosidase at pH 4.5 (AID 992). Note: 0% is about no effect. The method, boiled down:
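Each compound is preincubated briefly with 2 nM enzyme before substrate addition (80 uM); plates then sit 20 min at ambient temperature, are quenched with 1M NaOH/1M glycine, and read fluorometrically.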

Assay [2] deals with alpha-glucosidase (Oryza sativa, rice) (UniProt Q653V4). The assay can be described thus: Counterscreen for Glucocerebrosidase Inhibitors: qHTS Assay for Rice alpha-Glucosidase at pH 5.0 (AID 997).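 Note: 0% = full activity with enzyme and -100% = basal without enzyme.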 An outline of the steps:
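Endpoint fluorogenic assay at pH 5.0: compounds (0.7 nM to 77 uM) titrated against 4 nM rice enzyme and 400 uM 4-MU-alpha-glucoside for 20 min at room temperature; NaOH/glycine stop, read ex 365/em 440 nm, Hill-fitted AC50.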

Assay [3] is described as follows: qHTS Assay for Lipid Storage Modulators (AID 1519; calls by dose curve; for activity change, negative = inhibition: % is set by controls: 0 for no effect and ±100 for the full control effect). The conditions noted are these: Drosophila S3 cells, BODIPY lipid droplet/cell ratio, laser cytometry, cells loaded with oleic acid. The method, boiled down: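 Cells seeded at 5,000 per well were treated with compounds over a concentration series and loaded with oleic acid (400 uM, as added). Lipid droplet fluorescence (488 nm excitation, 500-530 nm channel) was read by laser-scanning cytometry and normalized to 20 uM Triacsin C.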

For assay [4], the target named is DNA repair nuclease/redox regulator APEX1 (Homo sapiens) (UniProt P27695). Description: qHTS Validation Assay for Inhibitors of the Human Apurinic/apyrimidinic Endonuclease 1 (APE1) (AID 1705; note: potency is the fitted concentration of half-maximal effect;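 for activity change, negative = inhibition: TAMRA fluorescence gain over two minutes as APE1 cuts a quenched THF abasic duplex; % is set by controls: 0 for no effect and ±100 for the full control effect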). An outline of the steps: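 qHTS, 1536-well. APE1 + cpd 15 min RT → 50 nM TAMRA/BHQ-2 THF-abasic dsDNA substrate → kinetic fluorescence, 3 reads/60 s; delta(read3−read1) = reaction progress. No-enzyme buffer = negative control.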

Assay [5] is described as follows: Cell Viability - LYMP2-002 (AID 977).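 Note: plate controls were DMSO only for no effect and 92 µM tetraoctylammonium bromide for full effect.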 The method, boiled down: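 Human lymphoblastoid cells, 2500/well, complete medium; 5 h 37 C settle; compound 24 h 37 C; CellTiter-Glo, 30 min RT; luminescence. Decrease in ATP = cytotoxicity; AC50 via Hill equation.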
Assay [6] is described as follows: Cell Viability - LYMP2-006 (AID 978). Note: % is set by controls: 0 for no effect and ±100 for the full control effect; nearly all actives have a fitted effect of over 60% in size. The method, boiled down: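 Cells are seeded at 2500 per well and rested 5 hr at 37 C. Compounds are added across a concentration series for 24 hr at 37 C, after which ATP is quantified by luciferase luminescence.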
Assay [7] is described as follows: Cell Viability - LYMP2-007 (AID 979).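 Note: cells exposed to compound for 24 h before reading; 0% = DMSO only and the negative end = 92 µM tetraoctylammonium bromide; nearly all actives have a fitted effect of over 60% in size.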 An outline of the steps:
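AC50 values come from Hill-equation fits of luminescent intracellular ATP (CellTiter-Glo, 30 min, room temperature) following 24 h compound exposure at 37 C. Cells: LYMP2-007 lymphoblastoid line, 2500 per well, in complete culture medium.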

Assay [8] can be described thus: Cell Viability - LYMP2-008 (AID 980). Note: % is set by controls: 0 for no effect and ±100 for the full control effect; nearly all actives have a fitted effect of over 60% in size. An outline of the steps:
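Cytotoxicity determined from ATP-dependent luciferase luminescence (CellTiter-Glo) following 24 h compound exposure of human lymphoblastoid LYMP2-008 cells at 37 C. Concentration-response data fitted to the Hill equation to give AC50.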

The nature of assay [9]: Cell Viability - LYMP2-010 (AID 981). Note: % is set by controls: 0 for no effect and ±100 for the full control effect; nearly all actives have a fitted effect of over 55% in size. The method, boiled down: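 CellTiter-Glo ATP luminescence measured cytotoxicity after 24 h compound exposure at 37 C. LYMP2-010 cells were seeded at 2500/well, with tetraoctylammonium bromide as control; concentration-response curves gave AC50 values by the Hill equation.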
A short description of assay [10]: Cell Viability - LYMP2-012 (AID 982).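 Note: cellular ATP by luciferase luminescence where a drop means cytotoxicity; cells exposed to compound for one day before reading; 0% = DMSO only and full loss = 92 µM tetraoctylammonium bromide; nearly all actives have a fitted effect of over 55% in size.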
The nature of assay [11]: Cell Viability - LYMP2-014 (AID 983).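 Note: plate controls were DMSO only for no effect and 92 µM tetraoctylammonium bromide for full effect; nearly all actives have a fitted effect of over 50% in size.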 The method, boiled down: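 Intracellular ATP loss, read by luciferase luminescence, measures acute cytotoxicity after 24 h compound exposure of lymphoblastoid LYMP2-014 cells (2500/well, 37 C). Concentration-response data fitted to the Hill equation for AC50.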
Assay [12] in a line: Cell Viability - LYMP2-016 (AID 984). Note: % is set by controls: 0 for no effect and ±100 for the full control effect; nearly all actives have a fitted effect of over 55% in size. An outline of the steps:
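Cells were seeded at 2500 per well and rested 5 hr before a 24 hr compound exposure at 37 C. Viability was then gauged as cellular ATP by luciferase luminescence, with AC50 values fitted to the Hill equation.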

A short description of assay [13]: Cell Viability - LYMP2-018 (AID 985).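 Note: plate controls were DMSO only for no effect and tetraoctylammonium bromide at 92 µM for full effect; nearly all actives have a fitted effect of over 50% in size.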 An outline of the steps: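 Viability read as CellTiter-Glo luminescence (cellular ATP) after 24 hr compound exposure at 37 C of 2500 LYMP2-018 lymphoblastoid cells/well, pre-plated 5 hr. Hill-equation modelling gave AC50.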
Assay [14] in a line: Cell Viability - LYMP2-020 (AID 986).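 Note: plate controls were DMSO only for no effect and tetraoctylammonium bromide at 92 µM for full effect; nearly all actives have a fitted effect of over 55% in size.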 An outline of the steps: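 Cytotoxicity in qHTS format: luminescent ATP readout from CellTiter-Glo after 24 h compound exposure at 37 C in complete medium. LYMP2-020 lymphoblastoid cells were seeded at 2500/well; concentration-response data fitted to the Hill equation for AC50.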
Assay [15] is described as follows: Cell Viability - LYMP2-022 (AID 987). An outline of the steps: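 Cytotoxicity read as decreased cellular ATP (CellTiter-Glo luminescence, 30 min room temperature) after 24 hours compound exposure of 2500 lymphoblastoid LYMP2-022 cells/well at 37 C. Concentration-response data fitted with standard Hill equation for AC50.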
Assay [16] in a line: Cell Viability - LYMP2-024 (AID 988).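 Note: plate controls were DMSO only for no effect and 92 µM tetraoctylammonium bromide for full effect; nearly all actives have a fitted effect of over 60% in size.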 The method, boiled down:
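Cytotoxicity was taken as a decrease in ATP (CellTiter-Glo luminescence) after 24 hr compound exposure at 37 C of LYMP2-024 lymphoblastoid cells, 2500 cells/well. Concentration-response data were fitted to the Hill equation to give AC50.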

Assay [17] in a line: Cell Viability - LYMP2-026 (AID 989). Note: % is set by controls: 0 for no effect and ±100 for the full control effect; nearly all actives have a fitted effect of over 50% in size. An outline of the steps: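 Cytotoxicity read as ATP-dependent luminescence (CellTiter-Glo, 30 min room temperature) after 24 h compound treatment at 37 C. LYMP2-026 lymphoblastoid line seeded at 2500 cells/well; AC50 derived by standard Hill equation.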
Assay [18] can be described thus: Cell Viability - LYMP1-002 - Assay at 24 hr (AID 993). Note: % is set by controls: 0 for no effect and ±100 for the full control effect. An outline of the steps:
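qHTS cytotoxicity at 24 h: CellTiter-Glo ATP luminescence in lymphoblastoid line LYMP1-002 incubated with compound at 37 °C. Concentration-response modeled with the Hill equation for AC50; tetraoctylammonium bromide served as positive control.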

A short description of assay [19]: Cell Viability - LYMP1-002 - Assay at 40 hr (AID 994). The method, boiled down:
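Cytotoxicity was read as loss of cellular ATP (CellTiter-Glo luminescence) after 40 hr compound exposure at 37 C of 2500 LYMP1-002 lymphoblastoid cells per well. Concentration-response data were fitted with the standard Hill equation to give AC50.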

The mark [20] stands for this setting: measured here: cell count channel max response.
Where [21] appears, read: measured here: lipid channel max response.

Structures are written as SMILES. Several values for one entry are separate records, joined by “and”; a condition that tells them apart may be missing. Identical values can stand only once. Results filed as inconclusive are left out. Activity calls are given as the source filed them. Unless noted, calls come from the whole dose curve; as a rule, active = well fitted curve in the direction sought with a large enough effect; inconclusive = small, poorly fitted or top-dose-only effect, or another doubt; inactive = no such curve, though single readings can be large; an effect the other way counts as inactive or inconclusive. Peptide text beside a SMILES is read from it.

Sequence of DNA repair nuclease/redox regulator APEX1 (Homo sapiens) (P27695 whole entry, looked up): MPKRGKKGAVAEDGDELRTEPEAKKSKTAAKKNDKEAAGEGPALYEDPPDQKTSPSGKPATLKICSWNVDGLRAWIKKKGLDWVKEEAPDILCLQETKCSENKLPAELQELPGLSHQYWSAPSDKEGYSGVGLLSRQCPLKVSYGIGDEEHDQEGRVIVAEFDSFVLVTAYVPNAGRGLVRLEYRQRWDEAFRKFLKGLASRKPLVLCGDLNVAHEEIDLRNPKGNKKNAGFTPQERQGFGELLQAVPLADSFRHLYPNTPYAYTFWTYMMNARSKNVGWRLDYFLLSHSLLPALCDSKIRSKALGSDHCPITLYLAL
Sequence of Alpha-galactosidase A (Homo sapiens) (P06280 whole entry, looked up): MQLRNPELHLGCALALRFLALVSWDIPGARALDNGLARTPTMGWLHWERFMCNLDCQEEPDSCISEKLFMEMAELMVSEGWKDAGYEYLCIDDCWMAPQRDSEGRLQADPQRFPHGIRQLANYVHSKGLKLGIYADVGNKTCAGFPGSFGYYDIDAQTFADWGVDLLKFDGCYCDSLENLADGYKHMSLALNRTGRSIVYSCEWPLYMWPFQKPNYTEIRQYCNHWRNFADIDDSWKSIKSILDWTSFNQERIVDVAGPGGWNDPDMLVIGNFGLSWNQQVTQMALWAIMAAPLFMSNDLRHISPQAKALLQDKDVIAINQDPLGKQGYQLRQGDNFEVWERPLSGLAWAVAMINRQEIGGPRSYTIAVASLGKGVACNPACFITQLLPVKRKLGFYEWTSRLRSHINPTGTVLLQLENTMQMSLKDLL

With `CCN(CC)C(=S)SSC(=S)N(CC)CC`, the compound was called inactive in [1] and in assay [2]. In assay [3] (at 25.7 µM (top of the series)), the activity change, negative = inhibition was -3.33% (inactive). In addition, the figures for the max response in [3] (setting [20]) and in assay [3] (setting [21]) were -15.7% and -17%, respectively. The Potency entry in assay [4] was “inactive”.
For the compound `NC(=NCc1ccccc1)NC(=O)c1nc(Cl)c(N)nc1N`, the call in assay [1] and in [2] was inactive. Also, the activity change, negative = inhibition is 0.817% (inactive) in assay [3] (at 25.7 µM (top of the series)) and 2.33% (inactive) in assay [3] (at 57.5 µM (top of the series)). In addition, the max response in assay [3] (setting [20]) was -4.7% and 21.8%; in [3] (setting [21]) it was -4.9% and 26.9%. The Potency result in assay [4] was “inactive”.
As to `O=c1ccc2ccc(O)c(O)c2o1`, the call in assay [1] and in [2] was inactive. Also, the Potency in assay [4] is 17.8 µM (active).
With `Nc1ccc(S(N)(=O)=O)cc1`, the Potency entry in [5], in assay [6], in assay [7], in assay [8], in [9] and in [10] was “inactive” throughout. The Potency entry in assay [11], in assay [12], in assay [13], in assay [14], in assay [15] and in assay [16] was “inactive” in each case. Further, the Potency result in assay [17], in assay [18] and in [19] was “inactive” each time. In addition, the activity change, negative = inhibition in [3] (at 25.7 µM (top of the series)) was 0.244% (inactive); in [3] (at 57.5 µM (top of the series)) it was 10.7% (inactive). The max response is -10.4% and 15.9% in [3] (setting [20]); -9.48% and 32.6% in [3] (setting [21]).
Consider `O=C(O)c1cc(=O)c2c(OCC(O)COc3cccc4oc(C(=O)O)cc(=O)c34)cccc2o1`, for which the activity change, negative = inhibition was -2.11% (inactive) in assay [3] (at 25.7 µM (top of the series)) and 11.5% (inactive) in assay [3] (at 57.5 µM (top of the series)). The max response is 9.46% and 18.8% in [3] (setting [20]); 8.64% and 34.9% in assay [3] (setting [21]).
Turning to `COC(=O)[C@H](Cc1ccccc1)NC(=O)[C@@H](N)CC(=O)O` (H-Asp-Phe-OMe), the Potency result in assay [5], in assay [6], in [7], in [8], in [9] and in [10] was “inactive” throughout. The Potency entry in [11], in assay [12], in assay [13], in assay [14], in assay [15] and in assay [16] was “inactive” in each case. The Potency result in [17], in [18] and in assay [19] was “inactive” in each case.
As for `CN1CCC(=C2c3ccccc3CCc3sccc32)CC1`, the results for the activity change, negative = inhibition in assay [3] (at 25.7 µM (top of the series)) and in assay [3] (at 57.5 µM (top of the series)) were -0.622% (inactive) and 3.6% (inactive), respectively. For the same compound, the max response was -11.4% and -0.631% in assay [3] (setting [20]); -11.1% and 14.8% in assay [3] (setting [21]).
On to `NS(=O)(=O)c1cc(C(=O)O)c(NCc2ccco2)cc1Cl`, for which the Potency result in assay [5], in assay [6], in [7], in [8], in [9] and in [10] was “inactive” throughout. Besides, the Potency result in [11], in assay [12], in assay [13], in [14], in assay [15] and in assay [16] was “inactive” throughout. Also, the Potency result in [17], in assay [18] and in assay [19] was “inactive” throughout. Further, in assay [3] (at 25.7 µM (top of the series)), the activity change, negative = inhibition is 1.95% (inactive). Moreover, the max response is -6.97% in [3] (setting [20]) and -4.2% in assay [3] (setting [21]).
With `Cc1ccc(C)c(OCCCC(C)(C)C(=O)O)c1`, the Potency result in [5], in assay [6], in assay [7], in [8], in assay [9] and in assay [10] was “inactive” each time. Moreover, the Potency entry in assay [11], in assay [12], in assay [13], in assay [14], in assay [15] and in assay [16] was “inactive” each time. For the same compound, the Potency entry in assay [17], in assay [18] and in [19] was “inactive” each time. For the same compound, the activity change, negative = inhibition in assay [3] (at 25.7 µM (top of the series)) was 0.467% (inactive). The max response in [3] (setting [20]) stood at 10.3%; in assay [3] (setting [21]), 8.2%.
As to `O=C(O)c1cccnc1Nc1cccc(C(F)(F)F)c1`, the outcome in assay [1] and in assay [2] was inactive. Also, the values for the activity change, negative = inhibition in assay [3] (at 25.7 µM (top of the series)) and in [3] (at 57.5 µM (top of the series)) were 2.12% (inactive) and 2.96% (inactive), respectively. For the same compound, the max response is -6.57% and 55.9% in assay [3] (setting [20]); -3.91% and 60.1% in assay [3] (setting [21]). The Potency entry in assay [4] is “inactive”.
Take `COc1ccccc1N1CCN(CCN(C(=O)C2CCCCC2)c2ccccn2)CC1`: the call in assay [1] and in assay [2] was inactive. Also, the Potency result in [4] is “inactive”.
Consider `Cc1c(OCC(F)(F)F)ccnc1CS(=O)c1nc2ccccc2[nH]1` (stereo unspecified), for which the outcome in assay [1] and in assay [2] was inactive. In addition, the activity change, negative = inhibition was -2.59% (inactive) in [3] (at 25.7 µM (top of the series)) and 0.201% (inactive) in assay [3] (at 57.5 µM (top of the series)). Moreover, the max response in assay [3] (setting [20]) was -16.9% and 6.05%; in assay [3] (setting [21]), -17.5% and 9.62%. For the same compound, the Potency entry in [4] was “inactive”.

The values above are taken from PubChem BioAssay (NCATS).
